We go through 28 compounds from PubChem BioAssay (NCI).

What all share (experiment): NCI-60 one-dose screen, 48 h (100 = growth as untreated, 0 = no growth, -100 = all killed)
Holding throughout (details): 10 µM unless noted

In assay [1] the test system is BT-549 breast.
The subject of assay [2] is MDA-MB-435 melanoma.
In assay [3] the test system is SW-620 colon.
The subject of assay [4] is MCF7 breast.
Assay [5] concerns HCT-116 colon.
The subject of assay [6] is KM12 colon.
Assay [7] relates to HCC-2998 colon.

The panel holds about 83,000 compounds, 20% with a hit somewhere; the sample as a whole holds those more often.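 For each line, cells grew in 96-well plates with the test compound present at a single concentration for 48 hours.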 A number with no mark means an inactive call. Active and inactive are the calls of the source. Rule for the calls: active = growth percent below 10; inactive = the rest.

For `CC[C@H](Nc1ncnc2nc[nH]c12)c1nc2cccc(CC(=O)c3ccc(C(=O)NO)cc3)c2c(=O)n1-c1ccccc1`, the growth was 85.8% in assay [1]; 97.6% in assay [2]; 96.3% in assay [3]; 77.9% in assay [4]; 90.5% in assay [5]; 93.5% in assay [6].

With `CNS(=O)(=O)c1cccc(-c2ccc3c4c(n(C)c(=O)c3c2)-c2ccccc2C4=O)c1`, the growth was 76.6% in assay [1]; 74.5% in assay [2]; 46.4% in assay [3]; 18.5% in assay [4]; 36.4% in assay [5]; 40.7% in assay [6].

Consider `Cc1ccc(C2CC(c3ccc(Nc4nc(NCCO)nc(NCCO)n4)cc3)=NN2c2ccc(Cl)cc2)cc1` (stereo unspecified), for which the growth in assay [1] was 79%; in assay [2] it was 61.5%; in assay [3], 80.4%; in assay [4], 27.6%; in assay [5], 41.2%; in assay [6], 52.4%.

`C=C(C)[C@@H]1CC[C@]2(C(=O)O)CC[C@]3(C)[C@H](CC[C@@H]4[C@@]5(C)C[C@@H](CC#Cc6ccccc6)C(=O)C(C)(C)[C@@H]5CC[C@]43C)[C@@H]12`: the growth in assay [1] was 40.7%; in assay [2], 66.8%; in assay [3], 27.3%; in assay [4], 15.5%; in assay [5] it was 9.07% (active); in assay [6], 27.9%.

For `CC1(C)[C@@H](O)CC[C@]2(C)[C@H]3CC[C@@H]4[C@H]5[C@H](c6cn(-c7ccccc7)nn6)CC[C@]5(CO)CC[C@@]4(C)[C@]3(C)CC[C@@H]12`, the growth in assay [1] is 80%; in assay [2], 93.9%; in assay [3], 94.3%; in assay [4], 52.8%; in assay [5], 94.4%; in assay [6], 88%.

Regarding `c1ccc(-c2n(Cc3ccc4ccccc4n3)cc[n+]2Cc2ccc3ccccc3c2)cc1`, the growth in assay [1] is 3.57% (active); in assay [2], 2.12% (active); in assay [3] it was 8.55% (active); in assay [7] it was -13.2% (active); in assay [6], -38.5% (active).

As to `COc1cc(/C=C/C(=O)c2ccc(NC(=O)CSc3nnc(-c4cc(OC)c(OC)c(OC)c4)n3-c3ccccc3)cc2)cc(OC)c1OC`, the growth in assay [1] is -19.6% (active); in assay [2] it was -36.1% (active); in assay [3] it was -76.4% (active); in assay [4], 11.2%; in assay [5], -80.6% (active); in assay [6], -6.65% (active).

Regarding `O=C(Nc1nc2ccc(C(F)(F)F)cc2s1)c1cc(Cl)ccc1O`, the growth in assay [1] is -8.57% (active); in assay [2] it was 10.2%; in assay [3] it was 12.8%; in assay [4], -1.08% (active); in assay [5], 4.81% (active); in assay [6], 8.91% (active).

As for `CCOC(=O)c1c(C)nc2c(c1N)/C(=C/c1cccs1)C(=O)N2Cc1ccccc1`, the growth in assay [1] is 73.6%; in assay [2], 88.9%; in assay [3], 58%; in assay [4] it was 8.22% (active); in assay [5], 34.9%; in assay [6], 40.5%.

In the case of `Cc1nnc(/N=C2\NC(=O)/C(=C/c3ccc(N(C)C)cc3)S2)s1`, the growth in assay [1] is 67.4%; in assay [2] it was 9.37% (active); in assay [3], 66.9%; in assay [4], 53.4%; in assay [5], 54.6%; in assay [6], 46.1%.

Regarding `COc1ccc(NC(=O)Nc2ccc(Nc3nc(C)cc(Nc4ccc(C)cc4)n3)cc2)cc1`, the growth is 3.93% (active) in assay [1]; -97.5% (active) in assay [2]; -62% (active) in assay [3]; -63.8% (active) in assay [4]; -91.6% (active) in assay [5]; -88.1% (active) in assay [6].

With `C=C1C(=O)O[C@H]2[C@H]1CC/C(COC(=O)c1c[nH]c3ccccc13)=C\CC[C@@]1(C)O[C@@H]21`, the growth in assay [1] is -37.2% (active); in assay [2], -82.9% (active); in assay [3] it was -61.4% (active); in assay [4] it was -52.7% (active); in assay [5], -86.1% (active); in assay [6] it was -47.4% (active).

For the compound `Cc1cc(NC(=O)CNc2nc(Oc3ccc(F)cc3)nc(-c3ccc(F)cc3)n2)ccc1Cl`, the growth is 100% in assay [1]; 105% in assay [2]; 101% in assay [3]; 94.8% in assay [4]; 82.1% in assay [5]; 103% in assay [6].

For `O=CN1N=C(c2ccc3c(c2)OCO3)CC1c1cccc(Nc2ccnc3cc(C(F)(F)F)ccc23)c1` (stereo unspecified), the growth is 75% in assay [1]; 40.6% in assay [2]; 95.1% in assay [3]; 68.2% in assay [4]; 74.5% in assay [5]; 66.6% in assay [6].

As for `OCCNc1nc(NCCO)nc(Nc2ccc(C3=NN(c4cc(Cl)cc(Cl)c4)C(c4ccc(C(F)(F)F)cc4)C3)cc2)n1` (stereo unspecified), the growth in assay [1] was 60.8%; in assay [2] it was 42.1%; in assay [3], 60.1%; in assay [4], 10.7%; in assay [5], 32.7%; in assay [6], 26%.

On to `S=C(Nc1ccc(Cl)cc1)c1ccccn1`, for which the growth in assay [1] is 94.5%; in assay [2] it was 106%; in assay [4], 81.4%; in assay [5], 89.7%; in assay [7] it was 110%.

Turning to `O=C(CCc1nnco1)c1nc2ccc([N+](=O)[O-])cc2[nH]1`, the growth in assay [1] is 106%; in assay [2] it was 106%; in assay [3], 106%; in assay [7] it was 93.4%.

In the case of `C[C@]12CC[C@@H]3c4ccc(O)cc4CC[C@H]3[C@@H]1C[C@H](O)C2`, the growth in assay [1] was 79.1%; in assay [2], 0.155% (active); in assay [3], 33.9%; in assay [4], 61%; in assay [5], 49.1%; in assay [6] it was 76.3%.

On to `O=c1nc(-c2ccccc2)c2cc(-c3ccc(N4CCCC4)nc3)ccc2[nH]1`, for which the growth in assay [1] was 64%; in assay [2], -1.96% (active); in assay [3], 45.8%; in assay [4] it was 35.4%; in assay [5] it was 45.7%; in assay [6], 56.7%.

With `O=S(=O)(O)c1ccc(N=NSc2ccc3ccccc3c2)cc1`, the growth was 94% in assay [1]; 99.9% in assay [2]; 96.5% in assay [3]; 98.9% in assay [4]; 85.8% in assay [5]; 98.6% in assay [6].

As to `COc1cc2c(Nc3ccc(NC(=O)Nc4ccc(Cl)c(C(F)(F)F)c4)c(Cl)c3)ncnc2cc1OCCCN1CCN(C)CC1`, the growth in assay [1] was 21.6%; in assay [2], -71.2% (active); in assay [3] it was -85.4% (active); in assay [4], -77.4% (active); in assay [5], -73.2% (active); in assay [6], -55.1% (active).

Regarding `COc1ccc(C2C(c3ccccc3)C(=O)N2c2cc(OC)c(OC)c(OC)c2)cc1I` (stereo unspecified), the growth in assay [1] was 12%; in assay [2] it was 2.2% (active); in assay [3], 23.7%; in assay [4], 8.53% (active); in assay [5], 3.14% (active); in assay [6], 15.3%.

With `c1ccc(-c2cn3ccnc3c(-c3ccc4c(c3)ncn4C3CCCCC3)n2)cc1`, the growth in assay [1] was 99.6%; in assay [2], 99.5%; in assay [3], 110%; in assay [4], 84.1%; in assay [5], 96.2%; in assay [6], 94.3%.

In the case of `Cc1c(Cl)cccc1NC(=O)c1sc2nc3c(cc2c1N)CCCCC3`, the growth in assay [1] is 48.7%; in assay [2], -0.269% (active); in assay [3], 25.3%; in assay [4], 20.8%; in assay [5], 32.3%; in assay [6] it was 24.7%.

`CCCCc1n(Cc2ccc3ccccc3n2)cc[n+]1Cc1ccc2ccccc2c1`: the growth in assay [1] is -16.9% (active); in assay [2], 1.33% (active); in assay [3], 11.2%; in assay [7] it was -6.38% (active); in assay [6], -42.4% (active).

Consider `COc1ccc(-c2cc(-c3nnc(SCC(=O)Nc4ccc(/C(C)=N\O)cc4)n3-c3ccccc3)c3cc(OC)ccc3n2)cc1`, for which the growth in assay [1] was 63.7%; in assay [2], 79.2%; in assay [3] it was 82.1%; in assay [7], 100%; in assay [6], 61.1%.

In the case of `O=C(Nc1ccccc1)NS(=O)(=O)c1c[nH]c(=S)[nH]c1=O`, the growth was 92.1% in assay [1]; 108% in assay [2]; 105% in assay [3]; 100% in assay [4]; 93.8% in assay [5]; 105% in assay [6].

Take `C=CCn1c(SCC(=O)Nc2ccc(C(=O)/C=C/c3cc(OC)c(OC)c(OC)c3)cc2)nnc1-c1ccc(Cl)cc1`: the growth is 10.4% in assay [1]; 5.58% (active) in assay [2]; -3.5% (active) in assay [4]; -62.2% (active) in assay [5]; -8.4% (active) in assay [7].
